Screening results as filed in PubChem BioAssay.
D1 potentiator = Potentiators of Human D1 Dopamine Receptor: qHTS. D(1A) dopamine receptor (Homo sapiens), P21728. HEK293 TREx D1 cells, calcium flux, dopamine EC20 potentiation. potentiation, % at 10 µM. 360,000 compounds, 0.036% hits. AID 504651, 2011; in the data active = potentiation above about 30%
D1 ag = Allosteric Agonists of the Human D1 Dopamine Receptor: qHTS; D(1A) dopamine receptor (Homo sapiens), P21728; HEK293 T-REx D1 cells, calcium flux, agonist mode; AID 504660, 2011; 360,000 compounds, 1% hits; activation, % at 2 µM; in the data active = activation above about 30%
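Agonism was scored from calcium flux recorded over 180 s (1 read/s) after pintool compound addition, following a 10-cycle baseline. Cells were inducible force-coupled HEK293 TREx D1, plated overnight at 30 C and loaded with no-wash calcium dye.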
D1 antagonist = Antagonist of Human D 1 Dopamine Receptor: qHTS. D(1A) dopamine receptor (Homo sapiens), P21728. HEK293 TREx D1 cells, calcium flux, dopamine EC80; stronger effect = lower value. activity change, negative = inhibition, % at 10 µM. 360,000 compounds, 3.2% hits; in the data active = activity change below about -30%
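Allosteric or orthosteric antagonism assessed as attenuation of the calcium response to EC80 dopamine, added 180 s after compound, in induced HEK293 Trex D1 cells loaded with no-wash calcium dye.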
D3 ag = qHTS of D3 Dopamine Receptor Agonist: qHTS. 410,000 compounds, 0.58% hits. max activation, %. D(3) dopamine receptor (Homo sapiens), P35462. AID 652048, 2013. D3R DiscoveRx beta-arrestin cells, luminescence, 90 min; in the data active = max activation above about 30%
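Agonist mode: compounds and dopamine controls were applied to plated cells for 90 min at 37 degrees C after an overnight attachment at 1500 cells/well. Luminescent read-out followed 30 - 60 minutes at room temperature with DiscoveRx detection reagent.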
D3 antag = qHTS of D3 Dopamine Receptor Antagonist: qHTS; D3R cells, DiscoveRx beta-arrestin luminescence, antagonist mode; stronger effect = lower value; D(3) dopamine receptor (Homo sapiens), P35462; max response, negative = inhibition, %; AID 652054, 2013; 360,000 compounds, 2.5% hits; in the data active = max response below about -50%; inconclusive = no clear call, values can overlap the other calls
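Cells plated overnight at 1500 cells/well, then exposed to library compounds with dopamine controls for 90 minutes at 37 degrees C. DiscoveRx reagent added for 30–60 minutes at room temperature; luminescence read, quantitative HTS format.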
ERG-DNA inh = qHTS for Small Molecule Inhibitors of the ERG Ets/DNA interaction; Transcriptional regulator ERG (Homo sapiens), P11308; fluorescence polarization, His-ERG Ets domain / labelled DNA; Potency, µM (highest dose often 76.9 µM), most hits filed as inhibitors; 370,000 compounds, 0.028% hits; AID 624246, 2012; active = well fitted inhibition curve with a large enough effect in the polarisation, with a control signal flat; inconclusive = small, poorly fitted or top-dose-only effect, or effect the other way, or a change in a side signal; inactive = no such curve, though single readings can be large or run the other way; the % refers to the polarisation;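 note: polarization taken with two DNA probes labelled with fluorescein and Texas red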
Target sequence (P11308 whole entry, looked up, the tested form may be a part): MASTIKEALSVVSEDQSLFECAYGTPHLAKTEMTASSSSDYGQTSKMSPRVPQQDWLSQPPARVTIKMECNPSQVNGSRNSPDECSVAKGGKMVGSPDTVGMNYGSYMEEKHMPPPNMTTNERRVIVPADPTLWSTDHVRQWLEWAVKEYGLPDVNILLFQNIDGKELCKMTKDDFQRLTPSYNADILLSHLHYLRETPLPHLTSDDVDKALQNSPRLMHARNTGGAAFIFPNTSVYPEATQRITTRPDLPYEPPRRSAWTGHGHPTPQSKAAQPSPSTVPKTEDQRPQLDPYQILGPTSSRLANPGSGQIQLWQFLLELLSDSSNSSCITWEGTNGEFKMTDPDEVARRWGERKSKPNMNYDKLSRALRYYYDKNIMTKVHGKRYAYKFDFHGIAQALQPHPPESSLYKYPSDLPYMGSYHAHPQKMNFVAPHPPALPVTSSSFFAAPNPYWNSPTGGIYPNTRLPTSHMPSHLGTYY
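His-tagged ERG Ets domain (1 uM in the protein solution; 300mM KCl, 50mM Tris-HCl, 1mM EDTA, 1mM DTT, pH 7.5) received compound, then a probe mix of 5 nM fluorescein-DNA and 100nM Texas-615-DNA. Fluorescence polarization was read for both dyes.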
Hits are given with their value; 0 = inactive; ? = inconclusive; - = not tested or not shown. Rows were chosen to be rich in hits. Some 6.1% of all compounds tested hit in one or more screens of this group.

SMILES	D1 potentiator	D1 ag	D1 antagonist	D3 ag	D3 antag	ERG-DNA inh
Cc1ccc(CSc2nc(=O)c3c(n2C)NC(=O)CC3c2ccc(OC(C)C)cc2)cc1 (stereo not given)	0	46	0	0	-	0
CC(=O)c1ccc(N2CCN(CC(O)COC(c3ccccc3)c3ccccc3)CC2)cc1 (stereo not given)	0	0	0	0	-69.2	0
COc1ccccc1NC(=O)CC(C)n1nc(C)cc1C (stereo not given)	0	0	0	0	-	0
O=C1C(c2cccc(Br)c2)N(CCc2ccccc2)C(=O)CN1C1CCCCC1 (stereo not given)	0	0	-33	0	-	0
CN(C)CC(C(=O)c1ccccc1)c1ccccc1 (stereo not given)	0	0	0	0	-51	0
Fc1cccc(Nc2c3c(nc4ccccc24)CCC3)c1	0	0	-53	0	0	0
CCOc1ccc(S(=O)(=O)N2CCN(C)CC2)c(C)c1C	0	0	-50	0	0	0
O=C(CN1CCCC1)Nc1ccc(Br)cc1	0	0	0	0	0	0
COc1ccc(NC(=O)c2c(NC(=O)COc3ccccc3)sc3c2CCC(C)C3)cc1 (stereo not given)	0	0	0	0	-	0
O=C(c1ccccc1)c1ccc(N2CCCC2)cc1	0	0	0	0	0	0
O=C(COC(=O)Cc1ccc(F)cc1)NC1CCCCC1	0	0	0	0	0	0
Cc1cc(NCCCN2CCOCC2)n2nc(C)c(-c3ccc(F)cc3)c2n1	0	0	0	0	0	0
Cc1cccc(NC(=S)NC2CC3CCCC(C2)N3Cc2cccs2)c1C (stereo not given)	0	0	0	0	-72	-
N#CC(c1nc2ccccc2nc1N1CCCC1)S(=O)(=O)c1ccccc1 (stereo not given)	0	0	0	0	0	0
O=C(O)c1c2cc(Br)ccc2nc2[nH]c(=O)[nH]c(=O)c12	-	-	-	0	0	0
CCOc1cccc(=O)c2c(C)n(-c3ccc(C(=O)O)cc3)c(C)c12	0	0	0	0	0	0
Cc1ccccc1OCC(=O)Nc1ccccc1C(=O)OCc1cc(=O)n2ccsc2n1	0	0	0	0	-	0
CN(C)CCCOc1nn(Cc2ccccc2)c2ccccc12	0	0	-31	0	-93	0
COc1ccc(-n2ccn(CC(=O)Nc3ccc(OC)cc3OC)c(=O)c2=O)cc1	0	0	0	0	0	0
CCC(c1nnnn1-c1ccc2c(c1)OCCO2)N1CCN(CCN2CCOCC2)CC1 (stereo not given)	-	-	-	0	0	-
O=C(Cc1ccc(F)cc1)N1CCC(CC2CC(c3cccc(Br)c3)=NO2)(C(=O)NCC2CCCCC2)CC1 (stereo not given)	0	0	0	0	-51	0
COc1ccc(CNC(c2ccccc2)c2ccc(Cl)cc2)cc1 (stereo not given)	0	0	0	0	0	0
COc1cc(CN2CCCC(C)C2)ccc1OCc1ccccc1 (stereo not given)	0	0	0	0	-62	0
Cc1ccccc1NC(NC(=O)OCCn1c([N+](=O)[O-])cnc1C)C(Cl)(Cl)Cl (stereo not given)	0	0	-33	0	-63	0
CCOC(=O)C1CCN(C2=NC(=O)/C(=C/c3ccc(Cl)cc3)S2)CC1	0	0	0	0	0	0
COC(=O)c1ccc(NC(=O)CCN2CCN(CCC(=O)Nc3ccc(C(=O)OC)cc3)CC2)cc1	0	0	0	0	0	0
CN1CCN(S(=O)(=O)c2ccc(NCc3ccc4c(c3)OCO4)nc2)CC1	0	0	-33	0	0	0
COc1ccc(C(=O)Cn2c(C(=O)/C=C/c3ccccc3)nc3ccccc32)cc1	0	0	0	0	?	0
